Among the data in US20100081621, “Crystal structure of the catalytic domain of the viral restriction factor APOBEC3G” (published 2010) are binding signal values, retold here.

The target of the test is APOBEC3G R374E/R376D (Homo sapiens, UniProt Q9HC16 Q9HC16:1-384, R374E,R376D). As to the kind of experiment: FP; binding impaired by 46%; 5 mM MgCl2, 37 C. The conditions noted are these: tags: Sf9, pAcG2T; label: internal fluorescein-dT; ssDNA; [15 (fluorescein-dT)]. Here is the method: Apo3G-DNA binding were monitored by changes in steady state fluorescence depolarization (rotational anisotropy). Reaction mixtures (70 μl), containing an F-labeled DNA ([…]) in buffer (50 mM HEPES, pH 7.3, 1 mM DTT and 5 mM MgCl₂) and varying concentration of 0 to 500 nM Apo3G, were incubated at 37° C. The sequence of the ssDNA is: tta gat gag tgt aa(FdT) gtg ata tat gtg tat. Rotational anisotropy was measured as described previously (Chelico et al., 2006). The fraction of DNA bound to protein was determined as described previously (Bertram et al., 2004).
APOBEC3G R374E/R376D, sequence (Q9HC16 whole entry R374E/R376D, one chain of several): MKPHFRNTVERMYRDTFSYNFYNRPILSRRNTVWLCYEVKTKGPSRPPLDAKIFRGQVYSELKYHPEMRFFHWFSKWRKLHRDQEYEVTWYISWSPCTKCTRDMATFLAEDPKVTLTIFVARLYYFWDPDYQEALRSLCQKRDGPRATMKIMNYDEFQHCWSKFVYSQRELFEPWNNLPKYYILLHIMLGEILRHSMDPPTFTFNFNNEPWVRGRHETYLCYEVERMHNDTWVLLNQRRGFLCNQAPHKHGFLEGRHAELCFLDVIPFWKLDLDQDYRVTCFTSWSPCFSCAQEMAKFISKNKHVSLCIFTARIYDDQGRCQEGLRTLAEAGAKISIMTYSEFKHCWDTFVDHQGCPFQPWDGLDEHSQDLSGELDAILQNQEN
Take TTAGATGAGTGTAATGTGATATATGTGTAT: the binding signal was 54 % of wt.
